Results as given in PubChem BioAssay (EPA / NIEHS).
Calls of active or inactive are those of the source. How the source made its calls: active means hit-call score of the fitted dose curve at least 0.9, where 1 is the maximum; inactive means score below 0.9.

What was measured:
Details in all cases: mRNA level, 48 h; actives raise or lower the signal
CYP4A11 (gene 1579) = test: LTEA_HepaRG_CYP4A11: Life Technologies and Expression Analysis (LTEA) Assay for CYP4A11 using HepaRG (AID 2283486)
Procedure, shortened: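 Readout is CYP4A11 transcript level by qRT-PCR, normalized to three housekeeping genes and fitted bidirectionally against 0.5% DMSO. Human HepaRG cells were treated 48 h, in duplicate, with an 8-point half-log series topping at 100 uM.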

[1] = read-out: Cytochrome P450 3A4 (Homo sapiens) (UniProt P08684); test: LTEA_HepaRG_CYP3A4: Life Technologies and Expression Analysis (LTEA) Assay for CYP3A4 using HepaRG (AID 2283487)
Procedure, shortened: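 In a human hepatic line (HepaRG), duplicate wells were treated 48 h with up to 100 uM chemical in half-log dilutions. Endpoint: CYP3A4 mRNA induction or loss relative to 0.5% DMSO vehicle, by qRT-PCR.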

[2] = read-out: Pro-epidermal growth factor (Homo sapiens) (UniProt P01133); test: LTEA_HepaRG_EGF: Life Technologies and Expression Analysis (LTEA) Assay for Epidermal growth factor (EGF) using HepaRG (AID 2283489)
Procedure, shortened: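 EGF transcript measured by Fluidigm TaqMan qRT-PCR with three housekeeping genes for normalization, 48 h after dosing HepaRG cultures in duplicate (top 100 uM, half-log steps, 0.5% DMSO vehicle). Gain or loss relative to DMSO fitted.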

[3] = read-out: Early growth response protein 1 (EGR1) transcription factor, EGR1 (gene 1958); test: LTEA_HepaRG_EGR1: Life Technologies and Expression Analysis (LTEA) Assay for Early growth response protein 1 (EGR1) transcription factor using HepaRG (AID 2283490)
Procedure, shortened: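 HepaRG, 48 h exposure, 8-pt half-log series from 100 uM, 0.5% DMSO vehicle; EGR1 transcript by TaqMan qRT-PCR (Fluidigm array), housekeeping-normalized; bidirectional fit relative to DMSO baseline.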

[4] = read-out: Ezrin (EZR), EZR (gene 7430); test: LTEA_HepaRG_EZR: Life Technologies and Expression Analysis (LTEA) Assay for Ezrin (EZR) using HepaRG (AID 2283491)
Procedure, shortened: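 Gain or loss of EZR mRNA is scored relative to 0.5% DMSO in human HepaRG cultures treated 48 h with test chemicals in duplicate, eight half-log concentrations from 100 uM.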

CYP3A5 (gene 1577) = test: LTEA_HepaRG_CYP3A5: Life Technologies and Expression Analysis (LTEA) Assay for CYP3A5 using HepaRG (AID 2283493)
Procedure, shortened: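 Readout was CYP3A5 mRNA by qRT-PCR. HepaRG cultures were exposed for 48 h in serum-free induction medium to chemicals at up to 100 uM, and responses were fitted in both directions relative to DMSO vehicle.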

[5] = read-out: Fatty Acid-Binding Protein 1 (FABP1), FABP1 (gene 2168); test: LTEA_HepaRG_FABP1: Life Technologies and Expression Analysis (LTEA) Assay for Fatty Acid-Binding Protein 1 (FABP1) using HepaRG (AID 2283494)
Procedure, shortened: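 qRT-PCR readout of FABP1 transcript (normalized to three housekeeping genes) after 48 h chemical exposure of HepaRG cells; eight concentrations, half-log steps, max 100 uM, 0.5% DMSO vehicle; gain or loss fitted relative to DMSO baseline.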

[6] = read-out: Cytochrome P450 4A22 (Homo sapiens) (UniProt Q5TCH4); test: LTEA_HepaRG_CYP4A22: Life Technologies and Expression Analysis (LTEA) Assay for Cytochrome P450 4A22 (CYP4A22) using HepaRG (AID 2283495)
Procedure, shortened: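 Gene expression measured by qRT-PCR against three housekeeping genes (ACTB, GAPDH, POLR2A), with gain or loss fitted relative to 0.5% DMSO vehicle. HepaRG cultures received 48 h chemical treatment, top concentration 100 uM, half-log steps, duplicate wells.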

[7] = read-out: Cytochrome P450 7A1 (Homo sapiens) (UniProt P22680); test: LTEA_HepaRG_CYP7A1: Life Technologies and Expression Analysis (LTEA) Assay for Cytochrome P450 7A1 (CYP7A1) using HepaRG (AID 2283496)
Procedure, shortened: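 Using 0.5% DMSO as vehicle and baseline, chemicals were tested in duplicate over an 8-point range from 100 uM on HepaRG cells for 48 h; qRT-PCR signals were normalised to ACTB, GAPDH and POLR2A.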

[8] = read-out: Glutathione S-Transferase (GSTA2), GSTA2 (gene 2939); test: LTEA_HepaRG_GSTA2: Life Technologies and Expression Analysis (LTEA) Assay for Glutathione S-Transferase (GSTA2) using HepaRG (AID 2283497)
Procedure, shortened: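 qRT-PCR readout of GSTA2 transcript, normalized to three housekeeping genes, fitted bidirectionally against 0.5% DMSO baseline. Differentiated HepaRG cells received compound for 48 h at 8 concentrations (top 100 uM, half-log steps).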

[9] = read-out: Glutamate-cysteine ligase catalytic (GCLC), GCLC (gene 2729); test: LTEA_HepaRG_GCLC: Life Technologies and Expression Analysis (LTEA) Assay for Glutamate-cysteine ligase catalytic (GCLC) using HepaRG (AID 2283498)
Procedure, shortened: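 HepaRG, 48 h exposure, 8-pt half-log series from 100 uM, 0.5% DMSO vehicle; TaqMan qRT-PCR for GCLC mRNA, housekeeping-normalized; bidirectional curve fit vs DMSO baseline.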

[10] = read-out: Glutamate-cysteine ligase regulatory (GCLM), GCLM (gene 2730); test: LTEA_HepaRG_GCLM: Life Technologies and Expression Analysis (LTEA) Assay for Glutamate-cysteine ligase regulatory (GCLM) using HepaRG (AID 2283500)
Procedure, shortened: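 In this multiplexed HepaRG gene-expression assay, GCLM mRNA change after 48 h treatment (8 concentrations, max 100 uM) was scored against DMSO by bidirectional curve fitting.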

[11] = read-out: Glutathione S-transferase M3 (GSTM3), GSTM3 (gene 2947); test: LTEA_HepaRG_GSTM3: Life Technologies and Expression Analysis (LTEA) Assay for Glutathione S-transferase M3 (GSTM3) using HepaRG (AID 2283501)
Procedure, shortened: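 GSTM3 transcript levels came from Fluidigm TaqMan qRT-PCR normalized to three housekeeping genes, fitted in both directions against DMSO. HepaRG cultures received chemicals for 48 h in serum-free induction medium (0.5% DMSO), 8 half-log concentrations up to 100 uM, duplicate.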

[12] = read-out: Heat shock 70 kDa protein 1 (HSPA1A), gene 3303; test: LTEA_HepaRG_HSPA1A: Life Technologies and Expression Analysis (LTEA) Assay for Heat shock 70 kDa protein 1 (HSPA1A) using HepaRG (AID 2283502)
Procedure, shortened: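 An oxidative-stress marker readout: HepaRG cells treated 48 h in duplicate with an eight-point series (highest 100 uM) had HSPA1A mRNA quantified by TaqMan qRT-PCR. Activity was fitted in both directions using 0.5% DMSO as baseline.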

[13] = read-out: Hypoxia-inducible factor 1-alpha (Homo sapiens) (UniProt Q16665); test: LTEA_HepaRG_HIF1A: Life Technologies and Expression Analysis (LTEA) Assay for Hypoxia-inducible factor 1 (HIF1A) Trancription factor using HepaRG (AID 2283503);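 further: HIF1A transcript by TaqMan qRT-PCR normalized to ACTB GAPDH and POLR2A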
Procedure, shortened: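 Gain- or loss-of-signal HIF1A mRNA changes are fitted against a DMSO baseline. HepaRG cultures receive eight concentrations, highest 100 uM, for 48 h in serum-free induction medium with 0.5% DMSO.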

[14] = read-out: 3-Hydroxy-3-Methylglutaryl-CoA Synthase 2 (HMGCS2), HMGCS2 (gene 3158); test: LTEA_HepaRG_HMGCS2: Life Technologies and Expression Analysis (LTEA) Assay for 3-Hydroxy-3-Methylglutaryl-CoA Synthase 2 (HMGCS2) using HepaRG (AID 2283504)
Procedure, shortened: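 Readout is HMGCS2 transcript by qRT-PCR, housekeeping-normalised (ACTB/GAPDH/POLR2A) and fitted bidirectionally against 0.5% DMSO. Differentiated HepaRG cells received chemicals 48 h, duplicate wells, eight half-log concentrations topping at 100 uM.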

HGF (gene 3082) = test: LTEA_HepaRG_HGF: Life Technologies and Expression Analysis (LTEA) Assay for Hepatocyte Growth Facto (HGF) using HepaRG (AID 2283505)
Procedure, shortened: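 HGF transcript was quantified by TaqMan qRT-PCR against three housekeeping genes after 48 h treatment of HepaRG cells. Exposure ran in duplicate over eight half-log steps topping at 100 uM in 0.5% DMSO vehicle.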

Measured: AC50

Sequence of Hypoxia-inducible factor 1-alpha (Homo sapiens) (Q16665 whole entry, looked up): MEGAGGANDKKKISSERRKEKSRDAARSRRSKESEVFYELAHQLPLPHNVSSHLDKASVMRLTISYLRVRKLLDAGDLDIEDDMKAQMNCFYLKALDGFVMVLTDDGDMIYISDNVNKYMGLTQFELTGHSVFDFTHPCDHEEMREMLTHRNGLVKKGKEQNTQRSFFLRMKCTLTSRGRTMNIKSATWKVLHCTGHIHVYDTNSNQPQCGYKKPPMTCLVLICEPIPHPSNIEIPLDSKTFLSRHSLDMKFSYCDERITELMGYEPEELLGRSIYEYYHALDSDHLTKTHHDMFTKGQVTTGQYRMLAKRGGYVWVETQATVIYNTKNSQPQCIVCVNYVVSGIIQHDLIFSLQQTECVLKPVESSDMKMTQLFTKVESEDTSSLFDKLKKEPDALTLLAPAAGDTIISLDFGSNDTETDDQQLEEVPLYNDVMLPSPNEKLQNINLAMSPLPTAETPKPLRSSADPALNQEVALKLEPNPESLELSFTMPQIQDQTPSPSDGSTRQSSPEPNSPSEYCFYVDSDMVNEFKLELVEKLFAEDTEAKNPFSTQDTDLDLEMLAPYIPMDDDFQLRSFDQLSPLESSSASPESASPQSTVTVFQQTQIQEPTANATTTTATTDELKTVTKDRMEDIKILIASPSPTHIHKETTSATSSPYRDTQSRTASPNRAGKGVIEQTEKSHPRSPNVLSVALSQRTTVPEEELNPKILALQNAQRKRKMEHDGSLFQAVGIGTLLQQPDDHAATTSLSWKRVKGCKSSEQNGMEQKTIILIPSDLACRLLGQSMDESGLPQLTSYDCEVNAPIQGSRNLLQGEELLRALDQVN
Sequence of Cytochrome P450 3A4 (Homo sapiens) (P08684 whole entry, looked up): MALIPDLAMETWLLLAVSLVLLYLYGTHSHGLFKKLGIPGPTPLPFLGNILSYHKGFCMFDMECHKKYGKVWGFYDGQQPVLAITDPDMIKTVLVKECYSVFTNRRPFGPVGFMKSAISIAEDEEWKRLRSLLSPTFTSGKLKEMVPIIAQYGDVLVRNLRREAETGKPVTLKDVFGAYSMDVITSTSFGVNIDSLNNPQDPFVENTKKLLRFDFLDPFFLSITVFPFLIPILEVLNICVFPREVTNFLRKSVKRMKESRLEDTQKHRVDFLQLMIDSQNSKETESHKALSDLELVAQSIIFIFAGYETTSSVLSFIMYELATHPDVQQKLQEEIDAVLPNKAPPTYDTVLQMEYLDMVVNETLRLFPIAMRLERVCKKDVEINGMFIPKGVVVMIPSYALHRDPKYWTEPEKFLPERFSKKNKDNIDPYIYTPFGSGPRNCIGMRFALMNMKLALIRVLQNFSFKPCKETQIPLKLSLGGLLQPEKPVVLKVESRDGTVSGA

COc1nc(NC(C)C)nc(NC(C)C)n1
active: [1] 7.19 µM | [5] 23.1 µM
not listed: HGF (gene 3082)
inactive: all other assays above

CNC(=S)S
not listed: HGF (gene 3082)
inactive: all other assays above

CC1COC(Cn2cncn2)(c2ccc(Oc3ccc(Cl)cc3)cc2Cl)O1 (stereo not drawn)
inactive: [2] | [9] | [10] | [11]
active: CYP4A11 (gene 1579) 12.9 µM | [1] 23.2 µM | [3] 63.2 µM | [4] 0.479 µM | CYP3A5 (gene 1577) 84.1 µM | [5] 23.3 µM | [6] 15.5 µM | [7] 13.8 µM | [8] 19.7 µM | [12] 87.2 µM | [13] 11.6 µM | [14] 11.7 µM

N#Cc1nn(-c2c(Cl)cc(C(F)(F)F)cc2Cl)c(N)c1S(=O)C(F)(F)F (stereo not drawn)
active: CYP4A11 (gene 1579) 24.6 µM | [1] 32.6 µM | [3] 13.2 µM | [4] 29.3 µM | [5] 24.1 µM | [6] 26.2 µM | [7] 35 µM | [8] 32 µM | [10] 29.1 µM | [11] 80.8 µM | [12] 11.9 µM | [13] 79.5 µM | [14] 38.3 µM
inactive: CYP3A5 (gene 1577) | [9]

CCOP(=S)(OCC)SCn1c(=O)oc2cc(Cl)ccc21
not listed: HGF (gene 3082)
inactive: all other assays above

CC1=C(C(=O)Nc2ccccc2)SCCO1
active: [5] 50 µM | [7] 35.7 µM | [14] 71.8 µM
not listed: HGF (gene 3082)
inactive: all other assays above

Fc1ccc(Oc2ccnc3cc(Cl)cc(Cl)c23)cc1
active: CYP4A11 (gene 1579) 70.1 µM | [2] 32.8 µM | [5] 87 µM | [6] 82.6 µM | [7] 90.5 µM | [8] 83.6 µM
not listed: HGF (gene 3082)
inactive: all other assays above

O=C(O)COc1nc(Cl)c(Cl)cc1Cl
not listed: HGF (gene 3082)
inactive: all other assays above

CON(C)C(=O)Nc1ccc(Cl)c(Cl)c1
active: CYP4A11 (gene 1579) 86.6 µM | [1] 78.6 µM | [5] 37.6 µM | [6] 84.4 µM | [7] 16.8 µM | [8] 50 µM | [9] 80 µM | [10] 73.2 µM | [14] 63.4 µM
inactive: [2] | [3] | [4] | CYP3A5 (gene 1577) | [11] | [12] | [13]

C#CCOS(=O)OC1CCCCC1Oc1ccc(C(C)(C)C)cc1 (stereo not drawn)
inactive: [3] | [4] | [6]
active: CYP4A11 (gene 1579) 25.9 µM | [1] 28.8 µM | [2] 29.4 µM | CYP3A5 (gene 1577) 30.1 µM | [5] 18.7 µM | [7] 26.6 µM | [8] 27.7 µM | [9] 28.2 µM | [10] 9.92 µM | [11] 29.7 µM | [12] 27.2 µM | [13] 26.4 µM | [14] 25.6 µM

Cc1ccc(-c2c(Cl)nc(C#N)n2S(=O)(=O)N(C)C)cc1
active: CYP4A11 (gene 1579) 10.4 µM | [1] 24.8 µM | [5] 4.76 µM | [6] 73.9 µM | [7] 10 µM | [8] 9.43 µM | [9] 7.01 µM | [11] 50 µM | [14] 28.7 µM
inactive: [2] | [3] | [4] | CYP3A5 (gene 1577) | [10] | [12] | [13]

CCOc1cc(Oc2ccc(C(F)(F)F)cc2Cl)ccc1[N+](=O)[O-]
active: CYP4A11 (gene 1579) 41.6 µM | [1] 12.2 µM | [2] 10.5 µM | [5] 30.4 µM | [6] 39.1 µM | [7] 34.8 µM | [8] 39.9 µM | [10] 50 µM | [14] 41.9 µM
inactive: [3] | [4] | CYP3A5 (gene 1577) | [9] | [11] | [12] | [13]

COC(=O)C=C(C)OP(=O)(OC)OC
active: [3] 50 µM | [7] 14.7 µM
inactive: all other assays above
